Some of the results follow. Records with an inconclusive call do not appear. Values without a mark were called inactive. Activity calls are given as the source filed them. Calls follow the shape of the dose curve; as a rule, active = well fitted activation curve with a large enough effect; inconclusive = small, poorly fitted or top-dose-only effect; inactive = flat fitted curve, though single readings scatter.
Test: Parental Cell Counter Screen Assay for Epigenetic Modulators: Hit Validation
Conditions: mouse c127i parental cells, 30 h; Potency: fluorescent cell count; fluorescent cell count: active compounds read high, concentration not given here
Description: NIH Molecular Libraries Screening Centers Network [MLSCN] NIH Chemical Genomics Center [NCGC] MLSCN Grant: 1 X01 MH079860-01 Assay Provider: Elisabeth D. Martinez, University of Texas SW Medical Center NCGC Assay Overview: This assay is a counter screen for the Locus Derepression (LDR) assay (PubChem AID 1865). The LDR assay detects the derepression of a GFP reporter that is stably integrated in a region of the genome of murine c127i mammary cells that is presumably silenced. Compounds that cause derepression of the locus to express GFP are identified by enumerating GFP positive cells using a laser-scanning microplate cytometer. […] Compounds active in the parental c127i cells are likely fluorescent.
NCGC Assay Protocol Summary: Three hundred cells in 5 uL per well were dispensed into black, clear-bottom 1536-well plates. Twenty-three nL compound was transferred to the assay plate and cells were incubated 30 hours at 37 C. Medium was removed, cells were washed two times with PBS, and fluorescent cells were enumerated as objects between the sizes of 20 to 120 um width and depth using a laser-scanning microplate imager (Acumen Explorer Ex3, TTP Labtech). For further details, see Johnson, RL, Huang, W, Jadhav, A, Austin, CP, Inglese, J, Martinez, ED (2008). A quantitative high-throughput screen identifies potential epigenetic modulators of gene expression. Anal Biochem 375: 237-48.

SMILES	fluorescent cell count [%]	Potency
Cc1ccc(/C=N/NC(=S)Nc2cccc(S(=O)(=O)N(C)C)c2)o1	2	–
Cc1cccn2c(=O)c(/C=C3\SC(=S)N(CC(C)C)C3=O)c(NCCCOC(C)C)nc12	–	2510 nM (active)
